Screening data deposited in PubChem by Broad Institute.
The list is not random: actives were taken first. Their share in the collection is about 6.8%.
T cruzi growth-1 – blocks T. cruzi growth in NIH3T3 culture; AID 624255; T. cruzi beta-gal in NIH3T3, GalScreen luminescence, 90 h; 77,000 compounds, 5.9% hits; inhibition, % at 8.34 µM;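 active means mean inhibition above about 93%, with at least 55% of replicates each passing it, limit read from the data, passing the limit was not always enough; inconclusive means only one of those two conditions holds; inactive means neither condition holds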
Pf Dd2 growth – blocks growth of Plasmodium falciparum Dd2 parasites | P. falciparum Dd2 growth, SYBR Green, 72 h; active compounds read low | 94,000 compounds, 2.3% hits | activity change, % at 10 µM; in the data active means activity change below about -80%; inconclusive means no clear call, values can overlap the other calls
C diff HTS – blocks growth of Clostridium difficile. Clostridium difficile clinical isolate growth, OD600, 24 h; active compounds read low. growth activity, negative = inhibition, % at 16 µg/mL (by protocol). 86,000 compounds, 0.25% hits. AID 1259249;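 active means mean growth activity at or below -80% and every replicate also at or below -80%; inconclusive means mean at or below -80% but some replicate above -80%; inactive means mean growth activity above -80%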;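 further: 0% = DMSO wells and -100% = levofloxacin 16 µg/mL wells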
T cruzi growth-2 – Trypanosoma cruzi proliferation inhibition; shares compounds with T cruzi growth-1; T. cruzi beta-gal in NIH3T3, GalScreen luminescence, 90 h; inhibition, % at 8.35 µM; 5,600 compounds, 72% hits;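 active means mean replicate inhibition above about 95% and at least 55% of replicates individually reaching it, limit read from the data; inconclusive means only one of the two criteria is met; inactive means neither criterion is met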
T cruzi growth-3 – inhibitors of T. cruzi proliferation. shares compounds with T cruzi growth-1. T. cruzi beta-gal in NIH3T3, GalScreen luminescence, 90 h. 5,600 compounds, 21% hits. inhibition, % at 2.09 µM. AID 651740;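 active means mean inhibition above about 95%, with at least 55% of replicates also reaching it, limit read from the data; inconclusive means meets just one of the two conditions; inactive means meets neither condition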;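 further: plate controls were neutral control median for no effect and positive control median for full effect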
NIH3T3 tox – NIH/3T3 (mouse) viability loss; shares compounds with T cruzi growth-1; NIH/3T3 viability, CellTiter-Glo ATP luminescence, 90 h; cytotoxicity (signal decrease), % at 8.35 µM; 5,600 compounds, 14% hits; AID 651742;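 active means mean signal decrease across replicates above about 35% based on untreated-well scatter, with enough replicates individually passing, limit read from the data; inconclusive means no rule stated though some were filed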;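 further: 0% = median of neutral control wells and 100% = median of positive control wells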
3T3 cytotox 2 – cytotoxicity in mouse NIH/3T3 fibroblasts; shares compounds with T cruzi growth-1; NIH/3T3 viability, CellTiter-Glo ATP luminescence, 90 h; inhibition, % at 24.9 µM; 5,600 compounds, 56% hits;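 active means mean loss of cell viability signal at or above a set limit, and enough replicates individually reaching it; inconclusive means meets only the mean limit or only the replicate share; inactive means meets neither condition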;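 further: 0% = median of neutral control wells and 100% = median of positive control wells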
Active calls of the source: *; ? = inconclusive; · = no result shown; ! = not active in a repeat.

SMILES | T cruzi growth-1 | Pf Dd2 growth | C diff HTS | T cruzi growth-2 | T cruzi growth-3 | NIH3T3 tox | 3T3 cytotox 2
C[C@H]1CN([C@@H](C)CO)S(=O)(=O)c2ccc(-c3cncnc3)cc2O[C@H]1CN(C)Cc1ccc(Oc2ccccc2)cc1 | · | 9 | 18 | · | · | · | ·
C[C@@H]1CN([C@@H](C)CO)C(=O)c2cc(NC(=O)NC3CCCCC3)ccc2O[C@@H](C)CCCCO[C@@H]1CN(C)Cc1ccncc1 | 87 | -5 | -8 | · | · | · | ·
O=S(=O)(c1ccccc1F)N1CCCCN2[C@H](CO)[C@@H](c3ccc(-c4cccnc4)cc3)[C@@H]2C1 | 94 | 31 | -20 | · | · | · | ·
Cc1ccc(S(=O)(=O)N(C)C[C@H]2OCCCC[C@@H](C)Oc3ccc(NC(=O)C4CCCCC4)cc3C(=O)N([C@H](C)CO)C[C@@H]2C)cc1 | 0 | -55 | -1 | · | · | · | ·
CC(C)NC(=O)Nc1ccc2c(c1)C(=O)N([C@H](C)CO)C[C@@H](C)[C@H](CN(C)Cc1ccc(C(=O)Nc3ccccc3N)cc1)O2 | -72 | 18 | 1 | · | · | · | ·
CC=Cc1ccc2n(c1=O)C[C@@H]1[C@@H](CO)[C@H](C(=O)N3CCOCC3)N(Cc3ccccc3)[C@H]21 (mixture of isomers) | 101* | -4 | 0 | 100* | 6 | 9 | 13
C[C@@H]1CN([C@H](C)CO)S(=O)(=O)c2ccc(-c3cncnc3)cc2O[C@@H]1CN(C)C(=O)Cc1cccnc1 | -120 | 18 | -4 | · | · | · | ·
CC(C)CC#Cc1ccc2c(c1)O[C@H](CN(C)Cc1ccc(F)cc1)[C@H](C)CN([C@@H](C)CO)S2(=O)=O | 84 | -59 | 12 | · | · | · | ·
COc1ccc(NC(=O)Nc2ccc3c(c2)C(=O)N([C@@H](C)CO)C[C@H](C)[C@H](CN(C)Cc2ccc4c(c2)OCO4)OCCCC[C@H](C)O3)cc1 | 118* | -77 | 9 | 102* | 103* | 40* | 43*
CC(=O)N1CCCCN2[C@H](CO)[C@H](c3ccc(-c4ccc(C)cc4)cc3)[C@@H]2C1 | 117* | 10 | -10 | 98* | 16 | 44* | 34*
C[C@H](O)C#Cc1ccc([C@@H]2[C@H](CO)N3CCCCN(S(=O)(=O)Cc4ccccc4)C[C@@H]23)cc1 | 17 | -20 | -5 | · | · | · | ·
CCc1csc(N2[C@@H](C#N)[C@H](c3ccc(C#Cc4ccc(F)cc4)cc3)[C@@H]2CO)n1 | 106* | -52 | 3 | 97* | 110* | -29 | 21
C[C@H]1CN([C@@H](C)CO)C(=O)c2cc(NS(=O)(=O)c3ccccc3)ccc2O[C@@H]1CN(C)C | -12 | 3 | -1 | · | · | · | ·
N#C[C@@H]1[C@H](c2ccc(C#Cc3ccc(F)cc3)cc2)[C@@H](CO)N1C(=O)C1CCCC1 | 88 | -57 | -4 | · | · | · | ·
Cc1cc(C(=O)Nc2cccc3c2O[C@H](CN(C)C(=O)Nc2c(C)noc2C)[C@H](C)CN([C@H](C)CO)C3=O)n(C)n1 | -16 | 42 | · | · | · | · | ·
O=C(C[C@H]1C[C@H]2c3cc(NC(=O)NC4CCCC4)ccc3O[C@H]2[C@@H](CO)O1)NCCc1ccccc1 | · | -2 | 4 | · | · | · | ·
O=C1CN(Cc2ccc(F)cc2)C[C@@H]2[C@H](c3ccc(-c4ccccc4)cc3)[C@@H](CO)N12 | · | 8 | -5 | · | · | · | ·
COc1ccc(CN(C)C[C@H]2OCCCC[C@@H](C)Oc3ccc(NC(=O)Nc4ccc(C(F)(F)F)cc4)cc3C(=O)N([C@H](C)CO)C[C@H]2C)cc1 | 101 | -67 | -22 | · | · | · | ·
C[C@@H]1CN([C@@H](C)CO)C(=O)c2cc(NC(=O)C3CCCCC3)ccc2O[C@@H](C)CCCCO[C@@H]1CN(C)Cc1ccc(C(F)(F)F)cc1 | ? | -13 | 6 | 104* | 105* | 2 | 7
C[C@@H]1CN([C@H](C)CO)S(=O)(=O)c2ccc(C#CC3CCCC3)cc2O[C@H]1CN(C)C(=O)Cc1ccncc1 | 120* | -69 | -3 | 101* | 62 | -4 | 99*
CCS(=O)(=O)Nc1ccc2c(c1)C(=O)N(C)C[C@@H](OC)[C@@H](C)CN(CCC(F)(F)F)[C@H](C)CO2 | 22 | 0 | · | · | · | · | ·
C[C@@H]1CN([C@@H](C)CO)C(=O)c2cccc(NC(=O)c3nc4ccccc4s3)c2O[C@@H]1CN(C)S(=O)(=O)c1cccs1 | 68 | -15 | -2 | · | · | · | ·
CCCc1cn(CC[C@H]2CC[C@H](NC(=O)Cc3cccnc3)[C@H](CO)O2)nn1 | -13 | -7 | -5 | · | · | · | ·
COc1ccccc1NC(=O)N1CC[C@@H]2[C@H]1c1cc(-c3ccccc3)ccc1N(C)[C@H]2CO | 75 | -2 | 28 | · | · | · | ·
